Counter-ions that a name gives are not always drawn.
Assays:
Conditions in all cases: incubation time: 27 h, anaerobic, 37 °C;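 for the amine columns active = adjusted P below 0.05 in both replicates with a change the same way and a mean fold change under 0.8 or over 1.25; inactive = the rest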
[1] = tested on: Clostridium sporogenes DSM 1664; assay: growth (OD595) fold change vs plate DMSO controls (fold change (ratio)); higher = more growth
In short: (§1)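 Growth is the fold change relative to the median of plate DMSO controls. Readings came from anaerobic mGAM cultures in 96-well plates grown for 27 h at 37 °C and read at 595 nm. They were blank-subtracted, corrected for compound background with 20 µM compound solutions in water, and converted to OD with a calibration factor of 5. Values are means of 2 biological replicates, and fold changes above 1.5 were set to NA.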

[2] = tested on: Escherichia coli IAI1; assay: as above
In short: as §1

[3] = tested on: Klebsiella aerogenes DSM 30053; assay: as above
In short: as §1

[4] = tested on: Ruminococcus gnavus DSM 108212; assay: as above
In short: as §1

[5] = tested on: Klebsiella aerogenes DSM 30053; assay: fold change of Histamine concentration vs plate DMSO controls (fold change (ratio)); higher = more amine produced, active = hit call of the paper (significant change in both replicates, either direction)
In short: (§2)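 Amine values are fold changes relative to DMSO-only wells on the same plate. They derive from 27 h, 37 °C anaerobic mGAM cultures of four gut bacterial strains in 80 µL wells, dosed at 20 µM final, or 50 µM final for sweeteners. Extraction of the whole culture, LC–triple-quadrupole MS in dynamic MRM mode, external calibration curves and within-batch drift correction were used, with 2 biological replicates averaged.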

[6] = tested on: Clostridium sporogenes DSM 1664; assay: fold change of Tryptamine concentration vs plate DMSO controls (fold change (ratio)); higher = more amine produced, active = hit call of the paper (significant change in both replicates, either direction)
In short: as §2

[7] = tested on: Ruminococcus gnavus DSM 108212; assay: as above
In short: as §2

[8] = tested on: Escherichia coli IAI1; assay: fold change of Putrescine concentration vs plate DMSO controls (fold change (ratio)); higher = more amine produced, active = hit call of the paper (significant change in both replicates, either direction)
In short: as §2

[9] = tested on: Klebsiella aerogenes DSM 30053; assay: as above
In short: as §2

[10] = tested on: Escherichia coli IAI1; assay: fold change of Cadaverine concentration vs plate DMSO controls (fold change (ratio)); higher = more amine produced, active = hit call of the paper (significant change in both replicates, either direction)
In short: as §2

[11] = tested on: Klebsiella aerogenes DSM 30053; assay: as above
In short: as §2

[12] = tested on: Ruminococcus gnavus DSM 108212; assay: fold change of 2-Phenylethylamine concentration vs plate DMSO controls (fold change (ratio)); higher = more amine produced, active = hit call of the paper (significant change in both replicates, either direction)
In short: as §2

Compound | growth [1] | growth [2] | growth [3] | growth [4] | fold change of Histamine concentration [5] | fold change of Tryptamine concentration [6] | fold change of Tryptamine concentration [7] | fold change of Putrescine concentration [8] | fold change of Putrescine concentration [9] | fold change of Cadaverine concentration [10] | fold change of Cadaverine concentration [11] | fold change of 2-Phenylethylamine concentration [12]
CC(=O)Oc1cc2c(s1)CCN(C(C(=O)C1CC1)c1ccccc1F)C2 (stereo not drawn) [Prasugrel] (20 µM) | 1.1 | 1.02 | 1 | 0.989 | 1 (inactive) | 0.957 (inactive) | 0.985 (inactive) | 0.983 (inactive) | 1.01 (inactive) | 1.03 (inactive) | 0.994 (inactive) | 0.965 (inactive)
O=C(NCCN1CCOCC1)c1ccc(Cl)cc1 [Moclobemide] (20 µM) | 1.03 | 0.993 | 0.971 | 1.21 | 1.06 (inactive) | 1.04 (inactive) | 1.03 (inactive) | 1 (inactive) | 1.01 (inactive) | 1.01 (inactive) | 0.987 (inactive) | 1.03 (inactive)
NCCc1ccc(O)c(O)c1 [Dopamine hydrochloride] (20 µM) | 0.979 | 1.06 | 1.03 | 0.996 | 1.06 (inactive) | 0.994 (inactive) | 1.03 (inactive) | 0.967 (inactive) | 0.996 (inactive) | 0.959 (inactive) | 0.987 (inactive) | 1.05 (inactive)
O=C1c2ccccc2C(=O)C1c1ccccc1 [Phenindione] (20 µM) | 1.17 | 0.963 | 0.969 | 1.07 | 1.08 (inactive) | 1 (inactive) | 1.01 (inactive) | 0.958 (inactive) | 1 (inactive) | 0.984 (inactive) | 0.976 (inactive) | 0.977 (inactive)
CCCNC(C)(C)COC(=O)c1ccccc1 [Meprylcaine hydrochloride] (20 µM) | 0.985 | 1.02 | 0.991 | 1.17 | 1.02 (inactive) | 1.01 (inactive) | 1.04 (inactive) | 1.01 (inactive) | 1 (inactive) | 1.04 (inactive) | 0.991 (inactive) | 1.01 (inactive)
CCOCC(O)COc1ccc(NC(=O)CC[S+](C)C)cc1 (stereo not drawn) [Suplatast Tosylate] (20 µM) | 0.999 | 1.04 | 0.988 | 1 | 1.03 (inactive) | 1.01 (inactive) | 0.978 (inactive) | 1.04 (inactive) | 1.02 (inactive) | 0.989 (inactive) | 0.991 (inactive) | 0.909 (inactive)
NC(=O)N1c2ccccc2C=Cc2ccccc21 [Carbamazepine] (20 µM) | 0.968 | 1.08 | 1.01 | 1.17 | 1.03 (inactive) | 0.973 (inactive) | 1.02 (inactive) | 1.03 (inactive) | 1 (inactive) | 1.04 (inactive) | 1.01 (inactive) | 0.987 (inactive)
CN1CCCC(n2nc(Cc3ccc(Cl)cc3)c3ccccc3c2=O)CC1 (stereo not drawn) [Azelastine hydrochloride] (20 µM) | 1.05 | 1.05 | 0.95 | 0.57 | 1.13 (inactive) | 0.963 (inactive) | 0.943 (inactive) | 1.03 (inactive) | 1.03 (inactive) | 1.01 (inactive) | 0.976 (inactive) | 0.937 (inactive)
Oc1c(Cl)cc(Cl)cc1Sc1cc(Cl)cc(Cl)c1O [Bithionol] (20 µM) | 0 | 0.881 | 1.01 | 0.0806 | 1.05 (inactive) | 0.0165 (active) | 0.101 (active) | 1.26 (active) | 1.02 (inactive) | 1.51 (active) | 1.01 (inactive) | 0.0838 (active)
CC(C(=O)O)c1ccc(-c2ccccc2)c(F)c1 (stereo not drawn) [Flurbiprofen] (20 µM) | 0.961 | 1 | 1 | 1.02 | 1.07 (inactive) | 1.02 (inactive) | 0.937 (inactive) | 1.06 (inactive) | 1.03 (inactive) | 1 (inactive) | 1.01 (inactive) | 0.882 (inactive)
O=c1cc(-c2ccc(O)c(O)c2)oc2cc(O)cc(O)c12 [Luteolin] (20 µM) | 0.877 | 0.977 | 0.977 | 1.11 | 0.969 (inactive) | 0.776 (inactive) | 0.985 (inactive) | 1.07 (inactive) | 0.991 (inactive) | 1.03 (inactive) | 1.02 (inactive) | 1.08 (inactive)
CC(=O)N[C@@H](CC(C)C)C(=O)O [N-Acetyl-L-leucine] (20 µM) | 1.1 | 0.831 | 0.991 | 1 | 0.86 (inactive) | 0.964 (inactive) | 1.03 (inactive) | 0.892 (inactive) | 1.01 (inactive) | 1.07 (inactive) | 1.03 (inactive) | 1.04 (inactive)
CC(C)(Sc1cc(C(C)(C)C)c(O)c(C(C)(C)C)c1)Sc1cc(C(C)(C)C)c(O)c(C(C)(C)C)c1 [Probucol] (20 µM) | 1.03 | 1.06 | 1.03 | 1.15 | 0.921 (inactive) | 1.02 (inactive) | 1.01 (inactive) | 1.04 (inactive) | 0.983 (inactive) | 0.921 (inactive) | 1.01 (inactive) | 1.01 (inactive)
C[C@]12C=CC(=O)C=C1CC[C@@H]1[C@@H]2[C@@H](O)C[C@@]2(C)[C@H]1CC[C@]2(O)C(=O)CO [Prednisolone] (20 µM) | 0.973 | 0.997 | 1 | 0.987 | 1.02 (inactive) | 1.03 (inactive) | 0.942 (inactive) | 0.997 (inactive) | 1 (inactive) | 0.997 (inactive) | 1 (inactive) | 0.815 (inactive)
CCCCCCC[N+](CC)(CC)CCCCc1ccc(Cl)cc1 [Clofilium tosylate] (20 µM) | 1.2 | 0.984 | 1.07 | 1.26 | 0.897 (inactive) | 1.32 (inactive) | 0.792 (inactive) | 1.17 (inactive) | 0.968 (inactive) | 0.947 (inactive) | 1.03 (inactive) | 0.867 (inactive)
C=CC[C@@H]1/C=C(\C)C[C@H](C)C[C@H](OC)[C@H]2O[C@@](O)(C(=O)C(=O)N3CCCC[C@H]3C(=O)O[C@H](/C(C)=C/[C@@H]3CC[C@@H](O)[C@H](OC)C3)[C@H](C)[C@@H](O)CC1=O)[C@H](C)C[C@@H]2OC [Tacrolimus Monohydrate] (20 µM) | 0.867 | 1.04 | 1.02 | 1.02 | 1.02 (inactive) | 1.02 (inactive) | 1.01 (inactive) | 1.05 (inactive) | 1.02 (inactive) | 1.01 (inactive) | 1.01 (inactive) | 1.02 (inactive)
CC(C)NC(=N)NC(=N)Nc1ccc(Cl)cc1 [Proguanil hydrochloride] (20 µM) | 0.986 | 0.955 | 0.964 | 0.969 | 1.06 (inactive) | 1.04 (inactive) | 1.03 (inactive) | 1.09 (inactive) | 0.997 (inactive) | 0.868 (inactive) | 0.979 (inactive) | 1.02 (inactive)
C=CC1=C(C(=O)O)N2C(=O)[C@@H](NC(=O)/C(=N\O)c3csc(N)n3)[C@H]2SC1 [Cefdinir] (20 µM) | 0 | 0 | 0.757 | 0 | 1.22 (inactive) | 0.0307 (active) | 0.04 (active) | 0.208 (active) | 0.979 (inactive) | 0.77 (inactive) | 1.03 (inactive) | 0.0439 (active)
C#Cc1cccc(Nc2ncnc3cc(OCCOC)c(OCCOC)cc23)c1 [Erlotinib] (20 µM) | 0.903 | 0.969 | 1.01 | 0.842 | 1.05 (inactive) | 1 (inactive) | 1.02 (inactive) | 0.987 (inactive) | 1.04 (inactive) | 1.02 (inactive) | 1.01 (inactive) | 1.05 (inactive)
COc1ccc(/C=C/C(=O)Nc2ccccc2C(=O)O)cc1OC [Tranilast] (20 µM) | 1.04 | 1.07 | 1.19 | 1.08 | 0.89 (inactive) | 0.993 (inactive) | 1.01 (inactive) | 0.977 (inactive) | 0.994 (inactive) | 0.995 (inactive) | 1.02 (inactive) | 0.981 (inactive)
CC(C)(C)NCC(O)COc1cccc2c1CCC(=O)N2 (stereo not drawn) [Carteolol hydrochloride] (20 µM) | 0.96 | 1.01 | 0.997 | 0.895 | 0.987 (inactive) | 0.985 (inactive) | 1.01 (inactive) | 1.01 (inactive) | 0.982 (inactive) | 1 (inactive) | 0.996 (inactive) | 0.982 (inactive)
CN(C)CCCN1c2ccccc2Sc2ccc(C(F)(F)F)cc21 [Triflupromazine hydrochloride] (20 µM) | 1.08 | 1.04 | 1.01 | 1.21 | 0.959 (inactive) | 1.05 (inactive) | 0.814 (inactive) | 1.01 (inactive) | 0.998 (inactive) | 1.08 (inactive) | 1.01 (inactive) | 0.821 (inactive)
CC(C)(C)c1ccc(C(O)CCCN2CCC(C(O)(c3ccccc3)c3ccccc3)CC2)cc1 (stereo not drawn) [Terfenadine] (20 µM) | 1.21 | 1 | 1.09 | 1.21 | 0.886 (inactive) | 1.06 (inactive) | 0.754 (active) | 1 (inactive) | 0.97 (inactive) | 1.05 (inactive) | 1.01 (inactive) | 0.815 (inactive)
NCCCC(O)(P(=O)(O)O)P(=O)(O)O [Alendronate sodium] (20 µM) | 1.08 | 1.04 | 1.1 | 1.03 | 0.858 (inactive) | 1.1 (inactive) | 1.05 (inactive) | 0.992 (inactive) | 0.947 (inactive) | 1.01 (inactive) | 1.01 (inactive) | 1.05 (inactive)

— the supplement of paper PMC12494721
